In PubChem BioAssay (NCI):
About 83,000 compounds went through this panel and 20% of them were active in at least one assay; those are over-represented in the sample as a whole.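 Single-concentration screen, 48 h exposure, 96-well plates. Endpoint: percent growth. Below 10 = active.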 Activity calls are given as the source filed them.

Tests used:
Assay in all cases: NCI-60 one-dose screen, 48 h (100 = growth as untreated, 0 = no growth, -100 = all killed)
Settings in all cases: 10 µM unless noted
T-47D breast = tested on: T-47D breast
BT-549 breast = tested on: BT-549 breast
SW-620 colon = tested on: SW-620 colon
MCF7 breast = tested on: MCF7 breast
HCT-116 colon = tested on: HCT-116 colon
HCC-2998 colon = tested on: HCC-2998 colon
KM12 colon = tested on: KM12 colon
MDA-MB-435 melanoma = tested on: MDA-MB-435 melanoma

Measured: growth

COc1cc2ncnc(Nc3ccc4c(cnn4C(=O)Nc4ccccc4)c3)c2cc1OC
inactive: T-47D breast 77.7% | BT-549 breast 83.4% | SW-620 colon 103% | MCF7 breast 60.4% | HCT-116 colon 95.8% | HCC-2998 colon 87.4% | KM12 colon 93.5%

COc1cc(-c2nn(-c3ccc(NC(=O)Nc4cc(C(F)(F)F)cc(C(F)(F)F)c4)cc3)cc2-c2ccncc2)ccc1Cl
inactive: SW-620 colon 13.9%
active: T-47D breast 8.74% | MDA-MB-435 melanoma 0.886% | MCF7 breast -4.41% | HCT-116 colon -11% | HCC-2998 colon -7.63% | KM12 colon 0.412%

O=C1OC(c2ccc(-c3ccccc3)cc2)=C/C1=C/c1c2ccccc2cc2ccccc12
inactive: T-47D breast 102% | MDA-MB-435 melanoma 102% | SW-620 colon 96.9% | MCF7 breast 83.9% | HCC-2998 colon 98.7% | KM12 colon 97.3%

C/C(=N\Nc1ccc(Cl)cn1)c1ccccn1
active: BT-549 breast 9.46% | MCF7 breast 3.89% | HCT-116 colon 1.21%
inactive: MDA-MB-435 melanoma 26.4% | SW-620 colon 27% | HCC-2998 colon 27% | KM12 colon 20%

Cc1nc(N)sc1C(=O)NCCO
inactive: T-47D breast 106% | MDA-MB-435 melanoma 128% | SW-620 colon 109% | MCF7 breast 98.2% | HCC-2998 colon 168% | KM12 colon 102%

OC(c1ccccc1)(c1ccccc1)C(F)(F)F
inactive: T-47D breast 92.1% | MDA-MB-435 melanoma 103% | MCF7 breast 104% | HCT-116 colon 107% | KM12 colon 92.3%

CC(=O)Nc1nc(C)c(C(=O)NNS(=O)(=O)c2ccccc2)s1
inactive: T-47D breast 114% | MDA-MB-435 melanoma 125% | SW-620 colon 106% | MCF7 breast 110% | HCT-116 colon 52.1% | HCC-2998 colon 105% | KM12 colon 125%

NCCCOc1cc(Cl)ccc1NC(=O)c1cc2ccccc2cc1OCCCN
active: T-47D breast -70.5% | MDA-MB-435 melanoma -68.5% | SW-620 colon -92% | MCF7 breast -93.9% | HCT-116 colon -97.3% | KM12 colon -94.9%

COc1cccc(NC(=O)NCCNc2nccc(-c3c(-c4ccc(F)cc4)nc4sccn34)n2)c1
inactive: T-47D breast 71.8% | MDA-MB-435 melanoma 76.9% | SW-620 colon 101% | MCF7 breast 32% | HCT-116 colon 67.8% | HCC-2998 colon 105% | KM12 colon 87.7%

COc1cc2oc(-c3ccc(NC(=O)c4ccccc4)cc3)cc(=O)c2c(OC)c1OC
inactive: BT-549 breast 75.6% | MDA-MB-435 melanoma 95% | SW-620 colon 93.2% | MCF7 breast 75% | HCT-116 colon 91.3% | HCC-2998 colon 89.8% | KM12 colon 90.6%

COc1ccc2cc(C(C)C(=O)Nc3ccc(S(=O)(=O)Nc4cc(C)on4)cc3)ccc2c1 (centres undefined)
inactive: T-47D breast 84.8% | MDA-MB-435 melanoma 105% | MCF7 breast 102% | KM12 colon 110%

O=C(N/N=C\c1ccc(-c2ccc(Br)cc2)o1)c1cc2oc(-c3cccc(C(F)(F)F)c3)cc2[nH]1
inactive: T-47D breast 101% | MDA-MB-435 melanoma 98.9% | SW-620 colon 118% | MCF7 breast 89.9% | HCC-2998 colon 85.5% | KM12 colon 74%

C=CC1CN2CCC1CC2C(O)c1ccnc2ccc(OC)cc12 (centres undefined)
inactive: T-47D breast 102% | MDA-MB-435 melanoma 100% | SW-620 colon 105% | MCF7 breast 91% | HCT-116 colon 49.8% | HCC-2998 colon 155% | KM12 colon 112%

COc1cc(-c2nn(-c3ccc(NC(=O)Nc4ccc(Cl)c(C(F)(F)F)c4)cc3)cc2-c2ccncc2)ccc1Cl
active: MDA-MB-435 melanoma 4% | MCF7 breast 8.22% | HCT-116 colon 2.34% | HCC-2998 colon -2.15% | KM12 colon 6.77%
inactive: T-47D breast 15.1% | SW-620 colon 13.4%

O=[N+]([O-])c1ccc(-c2ncc(-c3ccc(O)cc3O)[nH]2)cc1
inactive: T-47D breast 102% | MDA-MB-435 melanoma 121% | SW-620 colon 106% | MCF7 breast 90.3% | HCC-2998 colon 123% | KM12 colon 112%

O=C(Nc1cccc(Cn2c(=O)[nH]c3ccc(Oc4ncccn4)cc3c2=O)c1)c1cccc(F)c1
inactive: BT-549 breast 71.4% | MDA-MB-435 melanoma 51% | SW-620 colon 95.3% | MCF7 breast 57.9% | HCT-116 colon 70.8% | HCC-2998 colon 92.5% | KM12 colon 66.6%

NCCCOc1cc2ccccc2cc1C(=O)Nc1ccc(Cl)cc1OC(=O)c1cc2ccccc2cc1OCCCN
active: T-47D breast -55.9% | SW-620 colon -94.9% | MCF7 breast -78.9% | HCT-116 colon -92.6% | KM12 colon -96.5%

CCS(=O)(=O)N[C@@H]1O[C@H](COC(C)=O)C(OC(C)=O)[C@H](OC(C)=O)C1OC(C)=O (some centres undefined)
inactive: T-47D breast 90.7% | MDA-MB-435 melanoma 103% | MCF7 breast 103% | HCT-116 colon 95.3% | KM12 colon 106%

CCCCn1c(Cc2ccc(OC)cc2)nc2cc(OC)c(OC)cc2c1=O
inactive: T-47D breast 57% | MDA-MB-435 melanoma 83.7% | SW-620 colon 92.5% | MCF7 breast 81.3% | HCC-2998 colon 98.1% | KM12 colon 93.6%

O=C(Nc1ccc(-n2cc(-c3ccncc3)c(-c3ccc(Cl)c(O)c3)n2)cc1)c1ccc(Cl)c(Cl)c1
inactive: T-47D breast 71.9% | MDA-MB-435 melanoma 43.5% | SW-620 colon 11.2% | MCF7 breast 27.9% | HCT-116 colon 16.8% | HCC-2998 colon 10.1%
active: KM12 colon 0.115%

O=c1c2c(c3ccccc3n1-c1ccccc1)NC(=S)NC2c1ccccc1 (centres undefined)
inactive: T-47D breast 59.9% | MDA-MB-435 melanoma 111% | SW-620 colon 107% | MCF7 breast 42.3% | HCT-116 colon 96.1% | HCC-2998 colon 98.8% | KM12 colon 104%

N#Cc1c2cccnc2c2nnc3cc(Cl)c(Cl)cc3n12
active: SW-620 colon -39% | MCF7 breast 1.41% | HCT-116 colon -73.1%
inactive: T-47D breast 25.9% | MDA-MB-435 melanoma 84.4% | HCC-2998 colon 13.4% | KM12 colon 47.5%

Cc1nc(NC(=S)Nc2ccc(F)cc2)sc1C(=O)NNC(=S)Nc1ccc(F)cc1
inactive: T-47D breast 35.6% | MDA-MB-435 melanoma 71.5% | SW-620 colon 86.7% | MCF7 breast 72.2% | HCT-116 colon 44.9% | HCC-2998 colon 68.4% | KM12 colon 76.6%

COC(=O)C1CC(=O)N(C(=O)Nc2ccc(Cl)cc2Cl)C1 (centres undefined)
inactive: BT-549 breast 95.9% | MDA-MB-435 melanoma 107% | SW-620 colon 105% | MCF7 breast 87.6% | HCT-116 colon 98.1% | HCC-2998 colon 107% | KM12 colon 104%

CC(C)(C)c1ccc(OCCOC(=O)CBr)cc1
inactive: T-47D breast 94.2% | MDA-MB-435 melanoma 112% | SW-620 colon 86.2% | MCF7 breast 98.3% | HCT-116 colon 83.7% | HCC-2998 colon 104% | KM12 colon 87.7%

Cc1[nH]n(C(=S)Nc2nc3cc(Cl)c(F)cc3s2)c(=O)c1N=Nc1ccc(F)c(Cl)c1
inactive: T-47D breast 79.6% | MDA-MB-435 melanoma 124% | SW-620 colon 102% | MCF7 breast 80.8% | HCC-2998 colon 114% | KM12 colon 110%

COc1cc(-c2nn(-c3ccc(NC(=O)c4cc(Cl)cc(Cl)c4)cc3)cc2-c2ccncc2)ccc1Cl
inactive: T-47D breast 79.8% | MDA-MB-435 melanoma 84.1% | SW-620 colon 77.2% | MCF7 breast 78% | HCT-116 colon 64.9% | HCC-2998 colon 62.2% | KM12 colon 38.7%

COc1ccc(C2CC(=O)c3c(O)cc(OC4OC(COC5OC(C)C(O)C(O)C5O)C(O)C(O)C4O)cc3O2)cc1O (centres undefined)
inactive: T-47D breast 121% | MDA-MB-435 melanoma 102% | SW-620 colon 113% | MCF7 breast 95.1% | HCT-116 colon 43.6% | HCC-2998 colon 129% | KM12 colon 124%

CC(=O)Nc1nc(C)c(C(=O)NN)s1
inactive: T-47D breast 85.9% | MDA-MB-435 melanoma 137% | SW-620 colon 97.4% | MCF7 breast 99.1% | HCT-116 colon 94.7% | HCC-2998 colon 84.2% | KM12 colon 102%

O=C(Nc1cccc2[nH]c(C(F)(F)F)nc12)c1ccc(F)cc1
inactive: BT-549 breast 87.5% | MDA-MB-435 melanoma 87.2% | SW-620 colon 91.5% | MCF7 breast 83.8% | HCT-116 colon 84.4% | HCC-2998 colon 115% | KM12 colon 73.1%

O=c1[nH]c2cc(O)ccc2n2cc3c(F)cccc3c12
active: MDA-MB-435 melanoma -12.2% | MCF7 breast -3.3%
inactive: T-47D breast 39.1% | SW-620 colon 18.7% | HCT-116 colon 19.9% | KM12 colon 34.7%

Nc1nc(-c2cccc(Br)c2)cc(-c2cc3ccccc3oc2=O)n1
inactive: T-47D breast 83.2% | MDA-MB-435 melanoma 117% | SW-620 colon 105% | MCF7 breast 57.6% | HCT-116 colon 85.5% | KM12 colon 99.2%

N#Cc1c(N)nc(Nc2nc3ccccc3[nH]2)nc1-c1ccc(Cl)cc1
inactive: T-47D breast 93.8% | MDA-MB-435 melanoma 106% | SW-620 colon 117% | MCF7 breast 86.9% | HCT-116 colon 109% | KM12 colon 109%

COc1cc(-c2nc3c(c(C)nc4c3nnn4-c3ccccc3)c(=O)o2)cc(OC)c1OC
inactive: BT-549 breast 105% | MDA-MB-435 melanoma 106% | SW-620 colon 107% | MCF7 breast 97.5% | HCT-116 colon 99.3% | HCC-2998 colon 130% | KM12 colon 110%

O=Nc1ccc(O)c2ccccc12
inactive: SW-620 colon 12.1% | HCC-2998 colon 68.4% | KM12 colon 14%
active: T-47D breast -9.85% | MDA-MB-435 melanoma -63.8% | MCF7 breast -37.8% | HCT-116 colon 0.195%

COc1cc(-c2nn(-c3ccc(NC(=O)c4ccc(Cl)c(Cl)c4)cc3)cc2-c2ccncc2)ccc1Cl
inactive: T-47D breast 64.9% | SW-620 colon 48.6% | MCF7 breast 60.6% | HCT-116 colon 25% | HCC-2998 colon 48.3% | KM12 colon 25.1%

O=C1Nc2c(c(=O)n(-c3ccccc3)c3ccccc23)C(c2ccc(Cl)cc2)N1 (centres undefined)
inactive: T-47D breast 91.5% | MDA-MB-435 melanoma 99.9% | SW-620 colon 98% | MCF7 breast 91.1% | HCT-116 colon 56.2% | HCC-2998 colon 61% | KM12 colon 61.1%
